Bioassay records deposited in PubChem by National Center for Advancing Translational Sciences (NCATS).
An excerpt weighted towards active compounds, which were near 9.4% of everything screened.
Rab9 promoter act: Rab9 promoter activation. AID 485297. 320,000 tested, 2.8% active. Huh7 Rab9 promoter-luciferase reporter, luminescence, 24 h. Potency, µM (highest dose often 9.22 µM), for inactives: at the highest dose activation, negative = inhibition, actives largely listed as activators; further: % of control where 0% means no effect; nearly all actives have a fitted effect of over 60% in size
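Measured in stably transfected Huh7 cells bearing a Rab9 promoter–luciferase construct: 24 h compound treatment at 37 °C, followed by luminescence detection.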
NPC1 prom act: activators of NPC1 promoter; Potency, µM (series often up to 9.22 µM), inactives show top-dose activation, usual class: activators; Huh7 NPC1 promoter luciferase reporter, 24 h; 320,000 tested, 2.4% active; AID 485313; further: % of control where 0% means no effect; nearly all actives have a fitted effect of over 60% in size
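Stable NPC1-promoter luciferase Huh7 line; cpd (DMSO) 24 h, 37 °C, 5% CO2; Amplite luciferase reagent 10 min RT; luminescence readout. qHTS format.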
FLuc modulator: firefly luciferase modulation, counter-screen for miR-21 project. P08659. purified FLuc, Km substrates, luminescence inhibition. Potency, µM (top dose mostly 57.5 µM), for inactives: top-dose activity change, negative = inhibition, usual class: inhibitors. 360,000 tested, 6.9% active. AID 588342;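 further: plate controls were vehicle for no effect and reference inhibitor for full effect; nearly all actives have a fitted effect of over 55% in size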
Target sequence (P08659 whole entry, looked up): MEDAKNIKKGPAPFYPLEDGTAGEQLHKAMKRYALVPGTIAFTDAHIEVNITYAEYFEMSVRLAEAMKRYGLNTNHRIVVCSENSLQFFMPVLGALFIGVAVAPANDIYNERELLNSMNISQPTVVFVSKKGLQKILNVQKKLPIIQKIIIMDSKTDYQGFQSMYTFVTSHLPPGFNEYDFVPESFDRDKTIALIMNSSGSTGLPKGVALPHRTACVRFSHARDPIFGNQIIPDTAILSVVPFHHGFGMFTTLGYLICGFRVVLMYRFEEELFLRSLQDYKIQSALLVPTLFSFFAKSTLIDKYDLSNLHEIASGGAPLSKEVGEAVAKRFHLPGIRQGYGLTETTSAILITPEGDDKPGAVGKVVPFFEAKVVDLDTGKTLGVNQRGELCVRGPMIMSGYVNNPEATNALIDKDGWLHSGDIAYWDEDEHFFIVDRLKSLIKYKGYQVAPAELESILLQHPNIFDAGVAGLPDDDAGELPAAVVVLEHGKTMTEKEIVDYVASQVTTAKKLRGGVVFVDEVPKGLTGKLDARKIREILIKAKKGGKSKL
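Purified P. pyralis luciferase, 10 nM final, with Km-level 10 uM D-luciferin and 10 uM ATP in 50 mM Tris acetate pH 7.5, 10 mM Mg acetate, 0.01% Tween-20, 0.05% BSA; 6-point qHTS titration about 60 µM downward; luminescence read.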
SMN2 splice enh: enhancers of SMN2 splice variant expression; Potency, µM (titrated, usually from 46.1 µM), inactives show top-dose activity change, positive = activation, actives largely listed as activators; AID 1458; HEK293 SMN2-luciferase splicing reporter, luminescence, 30-36 h; 210,000 tested, 2.8% active; further: % of control where 0% means no effect; nearly all actives have a fitted effect of over 55% in size
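qHTS luciferase splicing reporter: luminescence rises when SMN2 exon 7 is included in transfected HEK293 cells. Compound exposure lasted 30-36 h at 37C, with 4.5 mM final sodium butyrate as control, followed by a ONE-Glo read.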
ELG1 genotoxic: inducers of genotoxicity in HEK293T ELG1-luciferase cells. HEK293T ELG1-luciferase reporter, luminescence, 16 h. Potency, µM (titrated, usually from 46 µM), for inactives: at the highest dose activity change, positive = activation, hits mostly activators. 330,000 tested, 1.3% active; further: % of control where 0% means no effect; nearly all actives have a fitted effect of over 60% in size
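Genotoxic stress is detected as increased luminescence from luciferase-tagged ELG1 in HEK293T cells, measured with ONE-Glo after a 16 hr treatment at 37 °C.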
ELG1 DNA repair: ELG1-dependent DNA repair inhibition. 330,000 tested, 2.3% active. HEK293T ELG1-luciferase reporter, luminescence, 16 h; DNA damage induced by 5-fluorouridine. Potency, µM (doses to about 46.1 µM), without a hit: at the top dose activity change, negative = inhibition, most hits filed as inhibitors. AID 504467; further: on the % scale 0 is the no-effect control and ±100 the full control effect; nearly all actives have a fitted effect of over 55% in size
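DMSO vehicle served as the neutral condition. Each well held 2,000 cells given 5-fluorouridine plus compound; after 16 hr at 37 °C/5% CO2, ONE-Glo was added and luciferase measured 30 min later.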
* marks the source's active call; other numbers are inactive results; ? = inconclusive; nt = not tested or not shown; [ ] = remark or other dose. The call rests on the fitted dose curve; in most records, active means well fitted curve in the direction sought with a large enough effect; inconclusive means small, poorly fitted or top-dose-only effect, or another doubt; inactive means no such curve, though single readings can be large; an effect the other way counts as inactive or inconclusive. Potency means the concentration at half of the fitted maximal effect.

SMILES	Rab9 promoter act	NPC1 prom act	FLuc modulator	SMN2 splice enh	ELG1 genotoxic	ELG1 DNA repair
CCCOc1ccccc1-c1nc(SCC(=O)c2ccccc2)n[nH]1	nt	nt	-16%	-9%	nt	nt
COc1ccccc1Nc1ccc(C(=O)NC2CCCCC2)cn1	1%	2%	13µM*	-11%	?	25%
COc1ccc(NC(=O)c2oc3ccccc3c2NC(=O)C23CC4CC(CC(C4)C2)C3)cc1	nt	nt	-2%	-5%	nt	nt
CCN(c1ccccc1)S(=O)(=O)c1ccc(Cl)c(NC(=O)COC(=O)c2cccc(OC)c2O)c1	1%	-2%	3%	-8%	-1%	-2%
COc1ccc(C(=O)N/N=C(/C)c2cccc(NC(=O)c3ccccc3F)c2)cc1	24%	?	3.8µM*	nt	6%	?
CNC(=O)Cn1nc(C)c2ccccc2c1=O	4.5µM*	2%	-1%	17%	0%	2%
CC(C)(C)c1ccc(-c2nc3[nH]c(=O)cc(NC(=O)c4ccco4)n3n2)cc1	1.1µM*	4µM*	0.43µM*	nt	?	?
CN(C)/C=C/C(=O)c1cccc(Oc2ncccn2)c1	1%	-2%	-1%	-5%	2%	12%
Cc1ccc(-n2nc(C)c3c(C(=O)NCc4ccccc4)cc(C4CC4)nc32)cc1	nt	nt	9%	nt	nt	nt
COc1ccc(-c2noc(-c3cccc(OC)c3OC)n2)cc1	nt	nt	2.4µM*	13µM*	nt	nt
CC(C)(C)c1nnc(NC(=O)c2ccc(Cl)nc2)s1	4.5µM*	23%	?	nt	16%	?
CN(C)c1ccc(CNS(=O)(=O)c2ccc3[nH]c4c(c3c2)CCCCC4)cc1	nt	nt	-14%	nt	nt	nt
COc1ccc(-c2csc(NC(=O)CSc3nc(SC)ns3)n2)cc1	26%	?	?	22µM*	?	?
CCCn1c(-c2nonc2N)nc2ccccc21	2%	-1%	0%	-12%	-11%	16µM*
COc1ccc(/C=C/C(=O)NCC(=O)N/N=C(/C)c2ccc(Cl)cc2)cc1	1%	1%	-5%	nt	13%	?
COC(=O)c1ccc2c(=O)n(CCN3CCOCC3)c(SCC(=O)NCc3ccccc3)nc2c1	-2%	2%	-5%	-32%	8%	19%
CCC(=O)Nc1ccc2nc(SCc3ccccc3)sc2c1	nt	nt	15µM*	nt	nt	nt
CSc1nn(Cc2ccc(F)cc2)c(N)c1S(=O)(=O)c1ccc(Cl)cc1	nt	nt	3%	nt	nt	nt
Nc1c2c(nc3sc4c(c13)CCCCC4)CCCCC2	1.6µM*	1.4µM*	1.7µM*	?	?	?
Cc1ccc(-n2nc(CO)c(C(=O)NCCc3ccccc3)n2)cc1C	nt	nt	-5%	4%	nt	nt
O=c1c(S(=O)(=O)c2ccccc2)cn(Cc2ccc(F)cc2)c2cc(N3CCCC3)c(F)cc12	nt	nt	-2%	nt	nt	nt
Cc1ccc(CNC(=O)Cn2c3ncccc3c(=O)n2-c2ccc(C)cc2)cc1	nt	nt	-7%	nt	nt	nt
O=C(Cc1ccc(F)cc1)Nc1cccc(-c2ccc3nncn3n2)c1	-3%	-5%	3%	-13%	-5%	-5%
Nc1ccccc1Nc1ccccc1	0%[1.84 µM]	-5%	-6%	16%	-10%	-11%
CC(CNC(=O)CCc1cn(Cc2ccccc2Cl)c2ccccc12)c1ccccc1 (configuration not stated)	nt	nt	-10%	nt	nt	nt
SMILES	Rab9 promoter act	NPC1 prom act	FLuc modulator	SMN2 splice enh	ELG1 genotoxic	ELG1 DNA repair
COc1cc(C2CC(=O)c3c([nH]c(C(=O)OCc4ccc(C)cc4)c3C)C2)cc(OC)c1OC (configuration not stated)	nt	nt	-6%	-49%	nt	nt
CC(=O)c1ccc(NC(=O)Nc2cccnc2)cc1	?	2.5µM*	?	nt	21µM*	?
Cc1ccc2c(CC(=O)N3CCN(c4cccc(Cl)c4)CC3)coc2c1C	nt	nt	-8%	-10%	nt	nt
CC(=O)c1cc2c(cc1NS(=O)(=O)c1ccccc1)OCO2	20%	12%	3%	-17%	16µM*	?
Cc1cc(C)cc(NC(=O)Cn2ncn3c(cc4ccccc43)c2=O)c1	-5%	-1%	-2%	-3%	6%	25%
Cc1ccc(C(=O)Nc2ccc(S(=O)(=O)NC3=NCCCCC3)cc2)c(C)c1	-1%	-1%	12µM*	nt	-1%	20%
O=C(/C=C/c1ccnc2ccccc12)c1cccs1	0.32µM*	0.56µM*	0.067µM*	7.1µM*	?	?
FC(F)(F)c1cnc(C(c2ccccc2)c2ncn[nH]2)c(Cl)c1 (configuration not stated)	-3%	-1%	1%	-7%	1%	2%
Cn1c(=O)c(C(=O)Nc2ncccc2O)c(O)c2ccccc21	?	3.2µM*	?	24%	?	?
c1ccc(CN2CCN(c3nc(-c4ccccn4)nc4ccccc34)CC2)cc1	-17%	4%	-5%	-31%	-10%	8.2µM*
COc1ccc2oc(=O)c(/C(C)=N/Nc3ccccc3)cc2c1	-7%	-1%	24µM*	-26%	-1%	-11%
CCOc1ccc(-n2nc3ccc(NC(=O)c4ccc(C)cc4C)cc3n2)cc1	nt	nt	0%	11%	nt	nt
COc1ccccc1NC(=O)Cn1c(=O)n(Cc2ccco2)c(=O)c2oc3ccccc3c21	nt	nt	-9%	nt	nt	nt
CCS(=O)(=O)C1=NN2C(=N)/C(=C\c3ccc(OC(=O)c4ccco4)c(Br)c3)C(=O)N=C2S1	-2%	-4%	15µM*	nt	2%[9.26 µM]	20%
COc1ccccc1-[n+]1c(C)cc(/C=C2\Sc3ccccc3N2C)cc1C	-40%	-35%	2.4µM*	nt	3%	?
COc1ccc(Nc2nnc(SCC(=O)NC3CC3)s2)cc1	-3%	-4%	19µM*	nt	5%	?
CC(C)c1ccc(NC(=O)CCS(=O)(=O)c2cccc3nonc23)cc1	-1%	-2%	-1%	10%	0%	11%
